# Screens: PubChem, several laboratories
# In the library only some 5.4% were active in any assay of this set; here they are far more common.
# A3G deaminase – APOBEC3G (human) deaminase inhibition; Q9HC16; recombinant A3G, ssDNA deamination FAM/TAMRA fluorescence; inhibition, % at 20 µM; 330,000 tested, 0.28% active;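 active means inhibition of at least 40% at 20 µM, with no more than 30% in the related APOBEC3A deaminase screen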
# Target sequence (Q9HC16 whole entry, looked up): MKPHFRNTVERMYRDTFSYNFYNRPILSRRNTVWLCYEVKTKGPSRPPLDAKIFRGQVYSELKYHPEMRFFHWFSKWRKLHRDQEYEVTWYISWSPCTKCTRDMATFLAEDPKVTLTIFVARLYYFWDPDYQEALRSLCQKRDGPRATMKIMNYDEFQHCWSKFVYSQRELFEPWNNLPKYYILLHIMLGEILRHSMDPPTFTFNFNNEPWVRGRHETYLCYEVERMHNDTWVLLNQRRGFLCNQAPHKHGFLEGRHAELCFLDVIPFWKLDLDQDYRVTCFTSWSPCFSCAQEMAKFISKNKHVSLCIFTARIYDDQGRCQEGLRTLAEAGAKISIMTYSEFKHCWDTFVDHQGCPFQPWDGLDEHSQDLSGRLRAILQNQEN
# aDG glyco up – alpha-DG glycosylation activation; 360,000 tested, 0.22% active; Pro5-aDG cells, alpha-DG glycosylation AlphaScreen (IIH6); 0% Pro5, 100% B10-LARGE cell signal; activation, % at 10 µM;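 active means activation of at least 8% versus controls, or a plate z-score of at least 8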;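 further: Pro5 are CHO cells carrying HIG-tagged alpha-DG that lacks glycosylation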
# APOBEC3A inh – inhibitors of human APOBEC3A DNA deaminase; P31941; 330,000 tested, 0.41% active; recombinant A3A, FAM/TAMRA ssDNA deamination fluorescence; inhibition, % at 20 µM;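 active means at least 40% inhibition at 20 µM here, with at most 30% in a related deaminase screen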
# PHOSPHO1 block – inhibitors of human PHOSPHO1 phosphatase; AID 1565; inhibition, % at 13.3 µM; 290,000 tested, 1.1% active; recombinant PHOSPHO1, absorbance phosphatase assay; Q8TCT1; in the data active means inhibition above about 60%
# Target sequence (Q8TCT1 whole entry, looked up): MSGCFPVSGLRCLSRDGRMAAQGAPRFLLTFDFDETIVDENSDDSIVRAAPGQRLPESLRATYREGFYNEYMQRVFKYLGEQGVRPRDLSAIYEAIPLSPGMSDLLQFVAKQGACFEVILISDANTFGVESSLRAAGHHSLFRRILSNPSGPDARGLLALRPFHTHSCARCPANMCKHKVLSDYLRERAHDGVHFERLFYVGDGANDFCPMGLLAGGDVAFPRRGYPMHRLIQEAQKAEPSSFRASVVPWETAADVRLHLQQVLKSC
# rCAG RNA binder – r(CAG) repeat RNA binding. TO-PRO-1 dye displacement fluorescence. inhibition, % at 3 µM. 370,000 tested, 1.3% active. AID 651821;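 active means inhibition above the plate cutoff, the mean of all test compounds on that plate plus 3 SD, cut at about 35% in these data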;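 further: higher means more dye released from RNA so lower well fluorescence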
# ALR H2O2 inh – inhibitors of human sulfhydryl oxidase ALR; AID 485317; purified ALR, DTT oxidation, H2O2 HRP-luminol luminescence; P55789; inhibition, % (test concentration not listed); 290,000 tested, 3.8% active;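 active means mean replicate inhibition above about 79%, with every replicate also reaching it, limit read from the data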
# rCAG binder conf – r(CAG) RNA repeat binding, confirmation. inhibition, % at 3 µM. AID 652065. TO-PRO-1 dye displacement fluorescence. shares compounds with rCAG RNA binder. 4,300 tested, 70% active;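 active means inhibition above a per-plate cutoff, the mean inhibition of sample wells plus 3 SD, cut at about 35% in these data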;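 further: loss of TO-PRO-1 fluorescence as compound displaces dye from 1x1 AA loop RNA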
# DNA CAG counter – DNA CAG dye complex inhibition counter-screen. inhibition, % at 3 µM. d(CAG) DNA oligo TO-PRO-1 dye displacement, fluorescence. 4,300 tested, 94% active. shares compounds with rCAG RNA binder;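 active means inhibition above its plate's cutoff, the mean test-well inhibition plus 3 SD, cut at about 4.8% in these data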;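 further: hits displace the dye from DNA and so lower well fluorescence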
# DNA CAG DR – counter-screen for rCAG binders: inhibitors of DNA CAG TO-PRO-1 complex. shares compounds with rCAG RNA binder. DNA CAG/GTC duplex TO-PRO-1 dye displacement fluorescence. IC50, µM. 250 tested, 20% active. AID 686960; in the data active means IC50 below about 10 µM
# A number is an active result; n = inactive; x = not tested or not shown.
SMILES,A3G deaminase,aDG glyco up,APOBEC3A inh,PHOSPHO1 block,rCAG RNA binder,ALR H2O2 inh,rCAG binder conf,DNA CAG counter,others
O=S(=O)(Nc1ncccn1)c1ccc(NC(=S)N2CCN(c3cccc(C(F)(F)F)c3)CC2)cc1,n,n,n,n,49.9,n,58.6,15.6,
COC(=O)c1ccc(-c2cccc(CN3CCN(c4ncc(Cc5ccccc5)cn4)CC3)c2)cc1,x,x,x,x,n,x,x,x,
Cc1cc(C)nc(NS(=O)(=O)c2ccc(NC(=O)C3(c4ccc([N+](=O)[O-])cc4)CCCC3)cc2)n1,n,n,n,n,40,n,n,9.0,
O=C(CCCC1=NS(=O)(=O)c2ccccc2N1)N1CCN(c2ccccc2)CC1,n,n,n,n,n,n,x,x,
O=C(NNC(=O)c1cc2cc(Br)ccc2oc1=O)c1ccc(O)cc1O,n,n,n,n,54.6,x,n,5.3,
COc1ccc(-c2nnc(Nc3ccc(S(=O)(=O)Nc4nccs4)cc3)c3ccccc23)cc1,n,n,n,n,35.0,x,49.7,19.0,
O=C(O)c1ccccc1-c1ccccc1C(=O)Nc1ccc2c(c1)oc(=O)c1ccccc12,x,n,x,x,66,x,65,24,
Cc1ccc(-n2c(N)c(C(=O)NCc3ccco3)sc2=S)cc1,n,n,n,n,n,n,x,x,
COc1ccc(OCC(=O)Nc2ccc3c(c2)nc2n3CCSC2)cc1,n,n,n,n,n,n,x,x,
CC(C)C(=O)OCCCN1CCC2(CCC(c3ccccc3)CC2)C1=O (configuration not stated),x,x,x,x,n,x,x,x,
N#C/C(=C\c1ccc(O)c([N+](=O)[O-])c1)c1nc2ccccc2s1,x,n,x,n,88,x,82,43,
COC(=O)[C@]12C[C@H](CC(=O)NCc3cccs3)C(=O)N(Cc3ccco3)C1=C[C@H](C1CCCC1)O[C@@H]2C,x,x,x,x,n,x,x,x,
CCOC(=O)[C@]12CCCC=C1N(CCCOC)C(=O)[C@@H]2CC(=O)N1CCCC1,x,x,x,x,n,x,x,x,
O=C(O)c1c2c(nc3ccc(S(=O)(=O)N4CCC(C(=O)NCc5ccc(Cl)cc5)CC4)cc13)CCCC2,n,n,n,n,42,n,40,13,
COC(=O)C[C@H]1CC[C@H]2[C@H](COc3ccc(NS(=O)(=O)c4ccccc4C)cc3C(=O)N2C)O1,x,x,x,x,n,x,x,x,
O=C(O)CC/C(=C\c1ccc(N2CCOCC2)c([N+](=O)[O-])c1)c1nc2ccccc2s1,x,n,x,n,48,x,66,25,
COc1ccccc1/C=C1\SC(=S)N(NS(=O)(=O)c2ccc(C)cc2)C1=O,n,n,n,n,78,97,69,33,
COc1ccc(NC(=O)Nc2ccc3c(c2)C(=O)N([C@H](C)CO)C[C@H](C)[C@H](CN(C)C)OCCCC[C@@H](C)O3)cc1,x,x,x,x,n,x,x,x,
CCN(CC)S(=O)(=O)c1ccc(N2CCOCC2)c(NC(=O)C2CC2)c1,n,n,n,x,n,n,x,x,
O=C1C(=O)N(CCO)C(c2cccc(F)c2)/C1=C(\O)c1ccc(Cl)cc1 (configuration not stated),n,n,n,n,n,n,x,x,
O=[N+]([O-])c1ccc(/C=N/n2c(COc3ccccc3)n[nH]c2=S)cc1,n,n,n,n,n,n,x,x,
Cc1cccc(NS(=O)(=O)c2ccc(C)c(NS(=O)(=O)c3cccs3)c2)c1,n,n,n,x,36.2,x,n,7.9,
COCCN1C(=O)[C@H]2C[C@@]13O[C@H](c1ccc(C(F)(F)F)cc1)N=C3C[C@H](c1ccccc1)[C@H]2C,x,x,x,x,n,x,x,x,
CC(C(=O)Nc1ccc(O)cc1C(=O)O)N1C(=O)/C(=C\c2cccs2)SC1=S (configuration not stated),n,n,n,n,80,87,80,41,
CC(=O)c1ccc(OCc2nnn(CC(=O)NS(=O)(=O)Cc3ccccc3)c2-c2ccccc2)cc1,x,n,x,x,55.8,x,77.8,41.0,
SMILES,A3G deaminase,aDG glyco up,APOBEC3A inh,PHOSPHO1 block,rCAG RNA binder,ALR H2O2 inh,rCAG binder conf,DNA CAG counter,others
Clc1ccc(CN(Cc2ccc(Cl)cc2)c2nn[nH]n2)cc1,n,n,n,n,38.6,n,n,5.4,
O=C(O)c1ccc(-c2cccc([N+](=O)[O-])c2)o1,n,n,n,n,n,x,x,x,
O=C1CCN(CCc2ccccc2)CCN1[C@H](CSc1ccc(Br)cc1)c1ccccc1,n,n,n,n,n,x,x,x,
Cc1ccc(-c2csc(NC(=O)C3CC=CCC3C(=O)O)c2C(=O)OC(C)C)cc1 (configuration not stated),n,n,n,n,50.6,n,58.0,19.0,
CC(C)C[C@H]1COc2ccc(Cl)cc2S(=O)(=O)N1,x,x,x,x,n,x,x,x,
O=C(CCN1C(=O)/C(=C/c2ccco2)SC1=S)Nc1ccc(O)cc1C(=O)O,n,n,n,n,93,n,70,27,DNA CAG DR=7.3
CCCc1cc(=O)oc2cc(C)c(CN3CCCC3)c(O)c12,n,n,n,n,36.8,n,n,11.7,
Nc1[nH]n2c(=O)c3c(nc2c1N=Nc1ccccc1)CCCC3,n,n,n,n,35,n,n,n,
O=C(CCCN1C(=O)/C(=C\c2ccccc2)SC1=S)Nc1ccc(O)cc1C(=O)O,n,n,n,n,80,n,68,32,
COc1ccc(-n2c(O)c(/C=N/NS(=O)(=O)c3ccc(C)c([N+](=O)[O-])c3)c3ccccc3c2=O)cc1OC,n,n,n,n,37.4,97.5,56.6,25.5,
COC(=O)C1=C[C@@H]([C@@H](C)[C@H](OC)c2ccccc2Br)[C@@H]2OCCC[C@H]12,x,x,x,x,n,x,x,x,
CCCCCCCCN1C(=O)[C@@H](CC(=O)N2CCCCC2)C[C@@]2(C(=O)OC)C1=C[C@H](C(C)(C)C)O[C@@H]2C,x,x,x,x,n,x,x,x,
COc1ccc(Br)cc1/C=N/Nc1cccc(C(=O)O)c1,n,n,n,n,n,x,x,x,
Cc1ccccc1-c1cccc2c3c([nH]c12)[C@@H]1C[C@H]2[C@@H](C(=O)N1CC3)[C@H](C)ON2C,x,x,x,x,n,x,x,x,
NC(=S)N/N=C/c1ccc(-c2cccc([N+](=O)[O-])c2)o1,n,n,n,n,n,n,x,x,
S=C(Nc1cccnc1)NC1CCCCCCC1,n,n,n,n,n,n,x,x,
COc1ccc(-c2cc(C(=O)N3CCN(c4ncccn4)CC3)c3ccccc3n2)cc1OC,n,n,n,x,n,n,x,x,
CSc1nc(NCCOCCO)c2sc3nc(-c4ccco4)c4c(c3c2n1)CCC4,n,n,n,n,52,97,38,18,DNA CAG DR=n
